We go through five compounds from PubChem BioAssay.

Molecules are shown by their SMILES. Active and inactive are the calls of the source.

Assay [1] is described as follows: small molecules captured by biotinylated probe aFSTL3 – biochemical, small-molecule microarray, fluorescence 635/667, stem cell growth factor project, primary screen (AID 1064).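 Further: measures binding of the biotinylated anti-FSTL3 antibody to printed compounds.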 Conditions: higher = more signal.
The nature of assay [2]: binders from COS7 lysate, DM2A8 probe, primary screen, torsin A project, cell lysate, small-molecule microarray, fluorescence 635/667 (AID 1065). Conditions: higher = more signal, COS7 lysate expressing mutant human TOR1A.
Assay [3] is described as follows: small molecules captured by biotinylated probe aFGF2 – biochemical, small-molecule microarray, fluorescence 635/667, stem cell growth factor project, primary screen (AID 1067).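 Further: measures binding of biotinylated aFGF2 protein to printed compounds on slides; z-score merges feature fluorescence and signal-to-noise across triplicate slides.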 Conditions: higher = more signal.
A short description of assay [4]: small molecules captured by biotinylated probe aFGF10 – biochemical, small-molecule microarray, fluorescence 635/667, stem cell growth factor project, primary screen (AID 1071).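 Further: score merges 667 nm spot intensity and signal to noise from triplicate slides.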 Conditions: higher = more signal.
The target in assay [5] is Neurogenic locus notch homolog protein 2 (Homo sapiens) (UniProt Q04721). Put plainly: small molecules binding Notch2 protein – biochemical, small-molecule microarray, 635 nm fluorescence, stem cell growth factors, primary screen (AID 1073). Conditions: higher = more signal.
Assay [6] has as its target Pro-neuregulin-1, membrane-bound isoform (Homo sapiens) (UniProt Q02297). Put plainly: small molecules binding neuregulin-1 protein – biochemical, small-molecule microarray, fluorescence 635/667, psychiatric disease protein project, primary screen (AID 1075).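 Further: score combines 667 nm spot fluorescence with signal to noise.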 Conditions: NRG1 binding, 635 nm fluorescence, higher = more signal.
Assay [7] has as its system Neuregulin-1 EGF-like domain. In words: small molecules binding NRG1 EGF domain – biochemical, small-molecule microarray, 635 nm fluorescence, primary screen (AID 1081).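 Further: binding of the protein to compounds printed on small-molecule microarray slides.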 Conditions: higher = more signal.
Assay [8] in a line: FRG1 expression reporter modulators in myotubes – cell-based, C2C12 myotubes, firefly/Renilla luciferase, luminescence, FRG1 inhibition for FSHD, primary screen (AID 1084). Particulars: FRG1 promoter luciferase, higher = more signal, called active from +8 up or from −8 down.
A short description of assay [9]: small molecules captured by biotinylated probe aFST – biochemical, small-molecule microarray, fluorescence 635/667, stem cell growth factor project, primary screen (AID 1086).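 Further: score merges 667 nm fluorescence with signal-to-noise of each printed compound spot.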 Conditions: higher = more signal.
Assay [10] is described as follows: binders of probe aHhip on microarray, primary screen, stem cell growth factor project, biochemical, small-molecule microarray, fluorescence 635/667 (AID 1087).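 Further: score merges spot fluorescence at 667nm with spot signal to noise ratio.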 Conditions: higher = more signal.
The test system of assay [11] is PRMT1 (protein arginine N-methyltransferase 1). In words: small molecules binding arginine methyltransferase PRMT1 – biochemical, small-molecule microarray, 635 nm fluorescence, primary screen (AID 1088).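 Further: binding of Prmt1 protein to compounds spotted on small-molecule microarray slides.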 Conditions: higher = more signal.
Assay [12] is described as follows: growth effects on S. cerevisiae YJM789 – YJM789 clinical isolate, OD600, 24 h, basal, primary screen (AID 1089).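 Further: growth of clinical yeast isolate S. cerevisiae YJM 789 seeded 1000 cells per well; test concentration not given here.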 Conditions: higher = more signal, called active from +8 up or from −8 down.
Assay [13] in a line: S. pombe growth modifiers, basal conditions – strain 972, OD600, 24 h, no modulator, primary screen (AID 1090).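 Further: basal condition with compound alone and no growth modifier present; test concentration not given here.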 Conditions: S. pombe 972 growth, higher = more signal, called active from +8 up or from −8 down.
The nature of assay [14]: budding yeast growth modifiers under rapamycin – strain BY4716, OD600, 96 h, primary screen (AID 1091). Further: test concentration not given here. Particulars: S. cerevisiae BY4716 + rapamycin, higher = more signal, called active from +8 up or from −8 down.
The target of assay [15] is Torsin-1A-interacting protein 2 (Homo sapiens) (UniProt Q8NFQ8). In words: small molecules binding lysate-expressed LULL1 – cell lysate, human LULL1 lysate, 635/667 nm fluorescence, primary screen (AID 1092).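 Further: probe is lysate of COS7 cells overexpressing human LULL1; score merges per-feature 667 nm fluorescence with signal-to-noise.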 Conditions: small-molecule microarray, hLULL1 lysate binding, 635 nm fluorescence; higher = more signal.
Assay [16] can be described thus: optical density change of DRC41 E. coli – strain DRC41, OD650, 24 h, E. coli filamentation project, primary screen (AID 1093).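 Further: MC1000 strain lacking acrAB efflux and sulA so SOS filamentation is blocked; test concentration not given here.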 Conditions: E. coli DRC41 growth, higher = more signal, called active from +8 up or from −8 down.
The nature of assay [17]: probe aLefty2 binding to arrayed compounds – biochemical, biotinylated probe, 635/667 nm fluorescence, primary screen (AID 1094).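 Further: score merges spot fluorescence near 667 nm with spot signal-to-noise ratio.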 Conditions: small-molecule microarray, higher = more signal.
Assay [18] deals with Noggin (protein binding on small-molecule microarray). In words: small molecules binding Noggin protein – biochemical, 635/667 nm fluorescence, primary screen (AID 1095).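 Further: score merges 667 nm feature fluorescence with signal to noise over triplicate slides.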 Particulars: 635 nm fluorescence, higher = more signal.
The target of assay [19] is Neurogenic locus notch homolog protein 3 (Homo sapiens) (UniProt Q9UM47). Put plainly: small molecules binding NOTCH3 protein – biochemical, 635/667 nm fluorescence, primary screen (AID 1096). Conditions: small-molecule microarray, 635 nm fluorescence, higher = more signal.
Assay [20] is described as follows: probe aEGFR binding to arrayed compounds – biochemical, biotinylated probe, 635/667 nm fluorescence, primary screen (AID 1097).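 Further: probe is a biotinylated anti-EGFR antibody binding compounds printed on slides; score combines fluorescence near 667 nm and signal to noise of each spot.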 Conditions: small-molecule microarray, higher = more signal.

Chain of Pro-neuregulin-1, membrane-bound isoform (Homo sapiens) (Q02297 whole entry, looked up, the tested form may be a part, canonical isoform): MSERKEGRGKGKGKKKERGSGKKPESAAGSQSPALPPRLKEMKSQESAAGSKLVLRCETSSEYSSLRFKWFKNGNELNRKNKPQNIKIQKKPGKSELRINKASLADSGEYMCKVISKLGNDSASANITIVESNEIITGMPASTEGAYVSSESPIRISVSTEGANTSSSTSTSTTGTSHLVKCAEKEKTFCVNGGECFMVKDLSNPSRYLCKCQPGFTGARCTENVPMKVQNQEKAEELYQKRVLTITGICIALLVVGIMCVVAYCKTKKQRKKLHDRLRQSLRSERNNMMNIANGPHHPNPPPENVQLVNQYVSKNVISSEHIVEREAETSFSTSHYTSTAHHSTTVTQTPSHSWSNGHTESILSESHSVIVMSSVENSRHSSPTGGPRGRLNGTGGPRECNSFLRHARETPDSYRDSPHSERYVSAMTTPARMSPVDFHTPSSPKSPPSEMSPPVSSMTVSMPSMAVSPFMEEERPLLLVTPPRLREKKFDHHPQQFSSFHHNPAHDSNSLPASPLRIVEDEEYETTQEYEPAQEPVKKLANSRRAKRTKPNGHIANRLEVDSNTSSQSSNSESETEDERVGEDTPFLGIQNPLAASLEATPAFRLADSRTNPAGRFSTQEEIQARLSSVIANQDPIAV
Chain of Neurogenic locus notch homolog protein 3 (Homo sapiens) (Q9UM47 whole entry, looked up): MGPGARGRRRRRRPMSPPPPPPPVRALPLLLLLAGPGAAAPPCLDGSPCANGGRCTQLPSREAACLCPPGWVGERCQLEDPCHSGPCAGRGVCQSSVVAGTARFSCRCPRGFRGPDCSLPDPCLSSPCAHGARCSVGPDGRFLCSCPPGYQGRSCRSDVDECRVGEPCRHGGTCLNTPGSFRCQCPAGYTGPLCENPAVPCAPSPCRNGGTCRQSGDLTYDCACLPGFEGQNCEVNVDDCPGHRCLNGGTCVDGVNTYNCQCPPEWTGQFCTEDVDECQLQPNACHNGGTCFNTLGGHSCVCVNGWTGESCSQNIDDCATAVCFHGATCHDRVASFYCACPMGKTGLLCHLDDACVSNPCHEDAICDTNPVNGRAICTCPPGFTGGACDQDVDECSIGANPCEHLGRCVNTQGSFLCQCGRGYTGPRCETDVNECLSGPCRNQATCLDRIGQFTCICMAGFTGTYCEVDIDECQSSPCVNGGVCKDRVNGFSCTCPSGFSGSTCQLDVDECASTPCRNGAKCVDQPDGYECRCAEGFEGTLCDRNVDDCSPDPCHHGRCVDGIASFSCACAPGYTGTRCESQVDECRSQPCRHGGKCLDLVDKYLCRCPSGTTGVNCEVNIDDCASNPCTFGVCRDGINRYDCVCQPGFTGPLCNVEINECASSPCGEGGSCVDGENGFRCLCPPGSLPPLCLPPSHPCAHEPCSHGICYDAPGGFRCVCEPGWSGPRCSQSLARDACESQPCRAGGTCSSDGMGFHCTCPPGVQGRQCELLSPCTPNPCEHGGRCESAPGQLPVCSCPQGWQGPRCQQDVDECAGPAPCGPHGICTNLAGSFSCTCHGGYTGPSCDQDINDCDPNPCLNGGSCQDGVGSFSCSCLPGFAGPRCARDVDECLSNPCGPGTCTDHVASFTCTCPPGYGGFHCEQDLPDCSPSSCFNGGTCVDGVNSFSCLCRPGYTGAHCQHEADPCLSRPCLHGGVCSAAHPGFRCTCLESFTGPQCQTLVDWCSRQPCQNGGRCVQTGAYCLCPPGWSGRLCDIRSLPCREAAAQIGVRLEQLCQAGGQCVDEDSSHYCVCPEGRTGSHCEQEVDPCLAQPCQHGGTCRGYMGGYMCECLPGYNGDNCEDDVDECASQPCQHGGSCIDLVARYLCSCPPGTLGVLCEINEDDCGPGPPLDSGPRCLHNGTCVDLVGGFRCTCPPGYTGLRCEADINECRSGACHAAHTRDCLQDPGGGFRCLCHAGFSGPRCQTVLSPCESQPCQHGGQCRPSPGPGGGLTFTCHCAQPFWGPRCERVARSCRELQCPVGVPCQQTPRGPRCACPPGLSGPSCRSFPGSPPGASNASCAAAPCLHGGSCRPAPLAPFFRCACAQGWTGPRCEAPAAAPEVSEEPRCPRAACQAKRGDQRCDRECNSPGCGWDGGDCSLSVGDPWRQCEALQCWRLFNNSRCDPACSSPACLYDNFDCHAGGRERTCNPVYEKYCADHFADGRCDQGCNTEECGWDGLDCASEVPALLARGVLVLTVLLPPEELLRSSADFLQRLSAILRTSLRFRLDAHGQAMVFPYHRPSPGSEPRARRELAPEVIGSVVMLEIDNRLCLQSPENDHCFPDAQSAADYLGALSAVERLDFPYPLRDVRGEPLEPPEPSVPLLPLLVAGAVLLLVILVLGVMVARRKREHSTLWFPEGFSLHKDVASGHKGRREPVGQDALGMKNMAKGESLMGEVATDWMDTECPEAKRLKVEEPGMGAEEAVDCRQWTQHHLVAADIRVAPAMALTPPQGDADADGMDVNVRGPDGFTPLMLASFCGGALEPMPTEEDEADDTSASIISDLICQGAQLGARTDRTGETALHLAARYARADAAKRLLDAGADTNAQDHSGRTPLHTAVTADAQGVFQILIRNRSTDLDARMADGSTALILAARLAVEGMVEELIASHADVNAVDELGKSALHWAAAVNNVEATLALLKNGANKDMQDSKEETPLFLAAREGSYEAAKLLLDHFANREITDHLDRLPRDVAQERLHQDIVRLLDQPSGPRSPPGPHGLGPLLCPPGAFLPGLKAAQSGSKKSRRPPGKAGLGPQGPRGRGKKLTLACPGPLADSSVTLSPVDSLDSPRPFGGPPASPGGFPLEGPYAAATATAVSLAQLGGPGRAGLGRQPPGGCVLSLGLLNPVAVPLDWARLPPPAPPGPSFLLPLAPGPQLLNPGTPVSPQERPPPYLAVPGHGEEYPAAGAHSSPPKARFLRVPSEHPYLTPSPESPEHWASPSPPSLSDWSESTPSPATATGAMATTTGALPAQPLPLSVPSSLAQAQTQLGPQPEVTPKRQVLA
Chain of Torsin-1A-interacting protein 2 (Homo sapiens) (Q8NFQ8 whole entry, looked up): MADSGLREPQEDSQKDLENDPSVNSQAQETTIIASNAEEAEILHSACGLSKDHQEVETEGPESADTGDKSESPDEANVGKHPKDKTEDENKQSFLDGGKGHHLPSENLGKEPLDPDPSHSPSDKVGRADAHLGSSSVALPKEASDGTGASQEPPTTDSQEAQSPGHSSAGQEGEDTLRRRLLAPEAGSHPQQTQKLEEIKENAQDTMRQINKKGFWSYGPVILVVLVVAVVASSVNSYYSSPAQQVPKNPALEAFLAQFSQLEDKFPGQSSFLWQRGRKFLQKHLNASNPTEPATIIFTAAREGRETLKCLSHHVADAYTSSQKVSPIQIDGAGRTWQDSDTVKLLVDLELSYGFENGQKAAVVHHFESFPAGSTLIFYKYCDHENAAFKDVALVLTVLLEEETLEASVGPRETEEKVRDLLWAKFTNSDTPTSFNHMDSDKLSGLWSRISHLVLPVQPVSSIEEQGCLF

For the compound `CO[C@H]1COC(=O)[C@H](C)COC(=O)[C@H](C)NC(=O)CC=C[C@H]1C`, the composite z-score is -0.874 in [1]; 1.28 in [2]; -0.145 in assay [3]; 0.37 in [4]; 0.127 in assay [5]; -0.575 in [6]. In addition, the composite z-score in assay [7] was 0.887; in assay [9], 0.0261; in assay [10], 0.124; in assay [11], 1.34; in assay [15], 0.449; in assay [17] it was -0.166. Besides, the composite z-score is 1.29 in [18], 0.696 in assay [19] and -0.122 in [20]. For the same compound, the z-score was -0.592 (inactive) in [8]; -0.301 (inactive) in [12]; -0.296 (inactive) in [13]; -0.253 (inactive) in assay [14]; 0.828 (inactive) in assay [16].

On to `C#CCCCON=C1C[C@@H](O)[C@@H](O)[C@@H]2[C@@H]3C(=O)N([C@@H](C)c4ccccc4)C(=O)[C@@H]3CC[C@@H]12`, for which the composite z-score is -0.0065 in [1]; -0.318 in [2]; -0.17 in assay [3]; -0.46 in assay [4]; -0.351 in assay [5]; -0.191 in assay [6]. Besides, the composite z-score in assay [7] is -0.934; in assay [9], -0.069; in assay [10], -0.267; in [11], -0.0587; in assay [15] it was -0.148; in assay [17], -0.161. Further, the values for the composite z-score in assay [18], in [19] and in assay [20] were -0.225, -0.746 and -0.1, respectively. Also, the z-score was 0.0665 (inactive) in assay [8]; 0.837 (inactive) in assay [12]; 1.4 (inactive) in assay [13]; 1.26 (inactive) in assay [14]; 0.761 (inactive) in assay [16].

Turning to `CC(=O)OC[C@H]1O[C@@H](ON=C(C)C)[C@H](OC(C)=O)[C@@H](OC(C)=O)[C@@H]1OC(C)=O`, the composite z-score was -0.133 in assay [1]; 1.57 in assay [2]; -0.194 in [3]; -0.526 in assay [4]; -0.105 in [5]; -1.53 in assay [6]. Also, the composite z-score in [7] was -1.47; in assay [9] it was 0.298; in [10], -0.283; in assay [11] it was -0.312; in assay [15] it was -1.31; in assay [17], 0.089. In addition, the composite z-score in assay [18] is 0.0419; in assay [19], -1.53; in assay [20], -0.0393. The z-score in [8] was 0.212 (inactive); in [12], 0.559 (inactive); in assay [13] it was -0.159 (inactive); in [14], 0.196 (inactive); in assay [16], -0.109 (inactive).

For the compound `CCN(CC)CC(O)CN1CCCCc2nc(C)c(C)cc21` (stereo not given), the composite z-score in assay [1] is -0.482; in assay [2], 1.04; in [3], -0.14; in assay [4], 0.456; in assay [5], 0.635; in assay [6], -0.164. Moreover, the composite z-score is 1.07 in assay [7]; 0.101 in [9]; -0.112 in assay [10]; 0.357 in assay [11]; 0.657 in assay [15]; -0.343 in assay [17]. Also, the composite z-score is 0.454 in [18], 0.431 in assay [19] and -0.0148 in [20]. In addition, the z-score in [8] was -1.2 (inactive); in assay [12], -1.59 (inactive); in assay [13], -1.34 (inactive); in assay [14], -0.425 (inactive); in assay [16], -0.0207 (inactive).

For the compound `C=CC[C@@H]1C=CC(ON=C(C)C)[C@@H](CO)O1` (stereo not given in full), the composite z-score in assay [1] was 0.0856; in [2] it was -0.809; in [3], -0.196; in assay [4] it was -0.246; in assay [5], -0.561; in [6], -0.34. For the same compound, the composite z-score is -0.0889 in assay [7]; -0.238 in assay [9]; 0.107 in [10]; -0.316 in assay [11]; -0.632 in assay [15]; -0.103 in assay [17]. Also, the figures for the composite z-score in [18], in assay [19] and in assay [20] were -0.117, -1.08 and -0.215, respectively. For the same compound, the z-score is 1.35 (inactive) in [8]; 1.03 (inactive) in [12]; 0.446 (inactive) in assay [13]; 1.16 (inactive) in assay [14]; 0.452 (inactive) in assay [16].
